Laboratory results from PubChem BioAssay (NCATS).
Values joined by “and” are separate entries in the source; they are usually repeats but may differ in a detail not shown here. Equal values may be shown once. Results filed as inconclusive are left out. Active and inactive are the calls of the source. Unless noted, calls come from the whole dose curve; as a rule, active = well fitted curve in the direction sought with a large enough effect; inconclusive = small, poorly fitted or top-dose-only effect, or another doubt; inactive = no such curve, though single readings can be large; an effect the other way counts as inactive or inconclusive.

Key:
[1] = target: Androgen receptor (Homo sapiens) (UniProt P10275); experiment: qHTS assay for small molecule agonists of androgen receptor signaling (AID 588515; active = well fitted curve in the direction sought with a large enough effect in the signal ratio, with a control signal flat; the % refers to the signal ratio; note: % is set by controls: 0 for no effect and ±100 for the full control effect); conditions: AR-UAS-bla HEK293, beta-lactamase ratio, agonist 16 h; active compounds read high
Procedure, shortened: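 EC50 and efficacy came from Hill fits of titrations (up to 92 uM) normalized to 30 nM R1881 as 100% and DMSO as 0%. Compound exposure was 16 h at 37 C on AR-UAS-bla HEK293 cells, with a 405/460/530 nm CCF4 fluorescence read.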

[2] = target: Androgen receptor (Homo sapiens) (UniProt P10275); experiment: qHTS assay for small molecule antagonists of androgen receptor signaling (AID 588516; active = well fitted curve in the direction sought with a large enough effect in the signal ratio, with a control signal flat, not every such curve was filed as active; the % refers to the signal ratio; note: % is set by controls: 0 for no effect and ±100 for the full control effect); conditions: AR-UAS-bla HEK293, beta-lactamase ratio, antagonist mode, 16 h; series mostly up to 76.8 µM
Procedure, shortened: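 Compounds tested in titration against 10 nM R1881 in AR-responsive bla reporter HEK 293 cells; CCF4 fluorescence (460/530 nm) after 16 h exposure gave IC50 and efficacy.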

[3] = qHTS assay to identify small molecules that stimulate interleukin-8 (IL-8) secretion (AID 651758; active = well fitted activation curve with a large enough effect in the signal ratio; the % refers to the signal ratio; note: 0% is about no effect); conditions: HTRF ratio (665/615); series mostly up to 92.2 µM
Procedure, shortened: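 THP-1 cells (2000/well) exposed to compound 16 h at 37 C; secreted IL-8 then detected by HTRF with cryptate- and XL665-labelled anti-IL-8 antibody pair after 1-3 h at room temperature.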

[4] = target: Estrogen receptor (Homo sapiens) (UniProt P03372); experiment: qHTS assay for small molecule antagonists of estrogen receptor alpha signaling (AID 588513; active = well fitted curve in the direction sought with a large enough effect in the signal ratio, with a control signal flat, not every such curve was filed as active; the % refers to the signal ratio; note: % is set by controls: 0 for no effect and ±100 for the full control effect); conditions: ER-alpha-UAS-bla HEK293, beta-lactamase ratio, antagonist mode; series mostly up to 76.9 µM
Procedure, shortened: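 Antagonist-mode qHTS in ER-alpha-UAS-bla HEK 293 cells: compound titration, 0.5nM estradiol for 18 h, CCF4 fluorescence, Hill-derived IC50.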

[5] = target: Estrogen receptor (Homo sapiens) (UniProt P03372); experiment: qHTS assay for small molecule agonists of estrogen receptor alpha signaling (AID 588514; calls by dose curve;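 note: 0% = vehicle only and 100% = reference agonist; nearly all actives have a fitted effect of over 70% in size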); conditions: ER-alpha-UAS-bla HEK293, beta-lactamase ratio, 18 h, percent of full estradiol response, vehicle zero; series mostly up to 76.8 µM
Procedure, shortened: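 Cells were plated at 5000/well, incubated 4 hrs at 37 C, dosed with compound titration series, incubated 18 hrs at 37 C, loaded with CCF4 dye for 2 hrs at RT, then fluorescence was read.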

[6] = Cell Viability - LYMP2-018 (AID 985); conditions: LYMP2-018 lymphoblastoid cells, viability (qHTS); series mostly up to 92.2 µM;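 note: compound exposure lasted 24 hr at 37 °C; plate controls were DMSO only for no effect and tetraoctylammonium bromide at 92 µM for full effect; nearly all actives have a fitted effect of over 50% in size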
Procedure, shortened: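 Luminescent ATP signal (CellTiter-Glo, read after 30 min at room temperature) reports viable cells after 24 hr compound treatment at 37 C. Concentration-response data were fitted to the standard Hill equation for AC50.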

[7] = Cell Viability - LYMP2-020 (AID 986); conditions: series mostly up to 92.2 µM;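 note: plate controls were DMSO only for no effect and tetraoctylammonium bromide at 92 µM for full effect; nearly all actives have a fitted effect of over 55% in size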
Procedure, shortened: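 Luminescent ATP signal (CellTiter-Glo, 30 min at room temperature) is the read-out after 24 h compound treatment of lymphoblastoid cells at 37 C. AC50 values come from Hill-equation fits across concentrations.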

[8] = Cell Viability - LYMP2-022 (AID 987); conditions: LYMP2-022 lymphoblastoid cell viability; series mostly up to 92.2 µM;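 note: 0% = DMSO alone and full effect = tetraoctylammonium bromide at 92 µM; nearly all actives have a fitted effect of over 55% in size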
Procedure, shortened: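 qHTS: human lymphoblastoid cells 2500/well; 5 hr 37 C; cpd added; 24 hr 37 C; CellTiter-Glo, 30 min RT; luminescence. AC50 via Hill fit; tetraoctylammonium bromide positive ctrl.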

[9] = Cell Viability - LYMP2-024 (AID 988); conditions: LYMP2-024 lymphoblastoid cell viability; series mostly up to 92.2 µM;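 note: plate controls were DMSO only for no effect and 92 µM tetraoctylammonium bromide for full effect; nearly all actives have a fitted effect of over 60% in size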
Procedure, shortened: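 Steps: seed 2500 cells/well, 5 hr 37 C; add compound, 24 hr 37 C; add CellTiter-Glo, 30 min room temperature; read luminescence. AC50 derived by Hill modelling of concentration-dependent ATP loss.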

[10] = Cell Viability - LYMP2-026 (AID 989); conditions: LYMP2-026 lymphoblastoid cell viability, qHTS; series mostly up to 92.2 µM; note: % is set by controls: 0 for no effect and ±100 for the full control effect; nearly all actives have a fitted effect of over 50% in size
Procedure, shortened: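 Luminescent ATP signal (CellTiter-Glo, 30 min room temperature) measures viable lymphoblastoid cells after 24 hr compound treatment at 37 C. Decreased ATP reflects acute toxicity; AC50 values come from Hill-equation modeling.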

[11] = Cell Viability - LYMP1-002 - Assay at 24 hr (AID 993); conditions: LYMP1-002 lymphoblastoid cells viability; series mostly up to 92.2 µM; note: % is set by controls: 0 for no effect and ±100 for the full control effect
Procedure, shortened: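 Cells plated 2500/well, 5 hr 37 C; compounds added, 24 hr 37 C; CellTiter-Glo added, 30 min RT; luminescence read. Tetraoctylammonium bromide positive control. Hill-equation AC50.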

[12] = Cell Viability - LYMP1-002 - Assay at 40 hr (AID 994); conditions: LYMP1-002 lymphoblastoid cell viability; series mostly up to 92.2 µM;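 note: 0% = DMSO only and full inhibition = 92 µM tetraoctylammonium bromide; nearly all actives have a fitted effect of over 60% in size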
Procedure, shortened: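 Luminescent ATP signal served as the viability readout, with decreases taken as toxicity. Cells were treated with compounds across a concentration range for 40 hours at 37 C, and AC50 values came from standard Hill modeling.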

[13] = target: DNA dC->dU-editing enzyme APOBEC-3G (Homo sapiens) (UniProt Q9HC16); experiment: qHTS for inhibitors of Vif-A3G interactions: Validation (AID 588379); conditions: Vif-A3G protein interaction assay; series mostly up to 46.1 µM; note: 0% is about no effect
Procedure, shortened: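 HeLa cells stably expressing Vif and A3G-eYFP, 700 cells/well, incubated overnight at 37 deg C, then exposed to compound overnight at 37 deg C. Inhibition of Vif-mediated degradation read as increased yellow fluorescence (Ex 488/Em 500-530) by laser-scanning cytometry.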

[14] = target: Glucocorticoid receptor (Homo sapiens) (UniProt P04150); experiment: qHTS assay for small molecule agonists of glucocorticoid receptor signaling (AID 588532; active = well fitted curve in the direction sought with a large enough effect in the signal ratio, with a control signal flat; the % refers to the signal ratio;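 note: 100% = dexamethasone at 0.1 µM and 0% = DMSO only wells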); conditions: HeLa MMTV-bla, beta-lactamase ratio, agonist, 18 h; active compounds read high; percent of dexamethasone control, DMSO zero
Procedure, shortened: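 MMTV-bla HeLa beta-lactamase reporter cells in 1% charcoal/dextran FBS medium, compounds up to 92 uM for 18 h at 37 C, CCF4 readout; normalized to 0.1 uM dexamethasone (100%), EC50 and efficacy from Hill fits.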

[15] = S16 Schwann cell PMP22 intronic element firefly luciferase assay (AID 624032); conditions: S16 rat Schwann cells, PMP22 element FLuc, 24 h; series mostly up to 25.7 µM;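 note: plate controls were DMSO for no effect and PTC124 positive control mean for full effect; nearly all actives have a fitted effect of over 30% in size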
Procedure, shortened: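 Rat S16 Schwann cells stably carrying firefly luciferase driven by a PMP22 intronic element, in 10% FBS, treated 24 h at 37 C. ONE-Glo luminescence normalized to PTC124 control and DMSO (0%); curves classed by r2, magnitude and activity.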

[16] = S16 Schwann cell PMP22 intronic element beta-lactamase assay (AID 624044; calls by dose curve;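 note: 0% = DMSO and -100% = potassium clavulanate positive control; nearly all actives have a fitted effect of over 15% in size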); conditions: S16 rat Schwann cells, PMP22 element beta-lactamase FRET, 24 h; series mostly up to 17.1 µM
Procedure, shortened: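 Rat S16 Schwann cells with beta-Lac driven by a PMP22 intronic element, compound-treated 24 h at 37 °C. LiveBLAzer FRET B/G read: 460 nm normalized to potassium clavulanate vs DMSO; 535 nm FRET as viability; concentration-effect curves classified.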

CP268 = experiment: qHTS profiling for inhibitors of Plasmodium falciparum proliferation (AID 504749);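 note: 0% = DMSO vehicle and full inhibition = artemisinin control; nearly all actives have a fitted effect of over 60% in size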; conditions: P. falciparum in erythrocytes, SYBR Green DNA, 72 h; series mostly up to 12.8 µM
Procedure, shortened: (§1)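 P. falciparum-infected erythrocytes (0.3% parasitemia, 2.5% hematocrit) incubated with compound 72 h at 37 C, 5% CO2. Parasite DNA detected by SYBR Green after lysis, overnight at room temperature; normalised to 0.29 uM artemisinin and DMSO.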

DIV14 = experiment: as above; conditions: P. falciparum in erythrocytes, SYBR Green DNA, 72 h; series mostly up to 12.8 µM
Procedure, shortened: as §1

DIV17 = experiment: as above; conditions: P. falciparum in erythrocytes, SYBR Green DNA, 72 h; series mostly up to 12.8 µM
Procedure, shortened: as §1

W2 = experiment: as above; conditions: P. falciparum in erythrocytes, SYBR Green DNA, 72 h; series mostly up to 12.8 µM
Procedure, shortened: as §1

Androgen receptor (Homo sapiens), sequence (P10275 whole entry, looked up): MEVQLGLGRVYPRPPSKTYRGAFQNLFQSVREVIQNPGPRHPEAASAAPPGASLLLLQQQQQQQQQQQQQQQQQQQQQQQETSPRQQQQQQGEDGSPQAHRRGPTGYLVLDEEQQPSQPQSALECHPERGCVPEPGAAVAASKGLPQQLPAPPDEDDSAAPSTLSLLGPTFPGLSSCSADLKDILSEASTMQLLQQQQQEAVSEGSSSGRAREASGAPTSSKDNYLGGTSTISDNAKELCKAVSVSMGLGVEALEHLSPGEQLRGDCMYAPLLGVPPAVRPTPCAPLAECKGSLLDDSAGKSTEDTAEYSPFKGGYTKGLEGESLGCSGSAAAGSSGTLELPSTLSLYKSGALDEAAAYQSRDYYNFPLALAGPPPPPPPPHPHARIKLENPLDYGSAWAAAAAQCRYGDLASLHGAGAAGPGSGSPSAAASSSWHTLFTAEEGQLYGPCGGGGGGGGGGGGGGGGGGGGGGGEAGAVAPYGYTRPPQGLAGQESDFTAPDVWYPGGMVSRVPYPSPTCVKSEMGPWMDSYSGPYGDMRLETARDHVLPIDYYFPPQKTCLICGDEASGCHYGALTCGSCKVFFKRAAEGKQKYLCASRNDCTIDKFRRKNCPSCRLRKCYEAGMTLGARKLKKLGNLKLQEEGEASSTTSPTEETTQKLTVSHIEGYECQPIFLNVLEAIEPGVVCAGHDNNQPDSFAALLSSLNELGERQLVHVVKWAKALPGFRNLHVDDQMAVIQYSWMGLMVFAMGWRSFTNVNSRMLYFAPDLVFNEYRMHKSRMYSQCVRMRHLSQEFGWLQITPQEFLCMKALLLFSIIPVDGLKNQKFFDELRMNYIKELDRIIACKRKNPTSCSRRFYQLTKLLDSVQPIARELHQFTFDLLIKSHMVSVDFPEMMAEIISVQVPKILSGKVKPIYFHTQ
Estrogen receptor (Homo sapiens), sequence (P03372 whole entry, looked up): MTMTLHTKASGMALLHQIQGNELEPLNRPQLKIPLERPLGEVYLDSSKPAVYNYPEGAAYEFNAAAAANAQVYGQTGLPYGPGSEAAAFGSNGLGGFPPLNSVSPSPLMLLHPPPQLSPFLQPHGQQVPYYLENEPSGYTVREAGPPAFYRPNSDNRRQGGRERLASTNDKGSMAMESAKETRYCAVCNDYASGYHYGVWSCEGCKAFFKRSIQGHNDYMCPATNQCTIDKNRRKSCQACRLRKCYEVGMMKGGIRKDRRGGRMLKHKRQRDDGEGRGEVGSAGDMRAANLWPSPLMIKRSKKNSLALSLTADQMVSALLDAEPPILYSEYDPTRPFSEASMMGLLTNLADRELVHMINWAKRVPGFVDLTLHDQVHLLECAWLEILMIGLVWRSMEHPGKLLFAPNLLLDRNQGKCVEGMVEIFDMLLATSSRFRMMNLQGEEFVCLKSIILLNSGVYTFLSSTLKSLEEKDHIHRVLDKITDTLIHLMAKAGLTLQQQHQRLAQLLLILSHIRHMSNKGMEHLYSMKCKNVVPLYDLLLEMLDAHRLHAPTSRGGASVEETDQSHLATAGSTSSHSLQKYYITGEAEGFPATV
DNA dC->dU-editing enzyme APOBEC-3G (Homo sapiens), sequence (Q9HC16 whole entry, looked up): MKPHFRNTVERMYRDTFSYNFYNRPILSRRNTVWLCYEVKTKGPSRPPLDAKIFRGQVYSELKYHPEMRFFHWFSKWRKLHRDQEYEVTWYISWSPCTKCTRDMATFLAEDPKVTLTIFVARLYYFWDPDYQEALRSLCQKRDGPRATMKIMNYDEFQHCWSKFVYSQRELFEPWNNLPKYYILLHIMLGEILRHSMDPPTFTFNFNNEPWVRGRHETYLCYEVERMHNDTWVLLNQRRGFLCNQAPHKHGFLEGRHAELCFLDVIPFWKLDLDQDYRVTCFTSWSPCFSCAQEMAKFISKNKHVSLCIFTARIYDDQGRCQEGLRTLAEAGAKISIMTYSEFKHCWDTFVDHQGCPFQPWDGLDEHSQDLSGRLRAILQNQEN
Glucocorticoid receptor (Homo sapiens), sequence (P04150 whole entry, looked up): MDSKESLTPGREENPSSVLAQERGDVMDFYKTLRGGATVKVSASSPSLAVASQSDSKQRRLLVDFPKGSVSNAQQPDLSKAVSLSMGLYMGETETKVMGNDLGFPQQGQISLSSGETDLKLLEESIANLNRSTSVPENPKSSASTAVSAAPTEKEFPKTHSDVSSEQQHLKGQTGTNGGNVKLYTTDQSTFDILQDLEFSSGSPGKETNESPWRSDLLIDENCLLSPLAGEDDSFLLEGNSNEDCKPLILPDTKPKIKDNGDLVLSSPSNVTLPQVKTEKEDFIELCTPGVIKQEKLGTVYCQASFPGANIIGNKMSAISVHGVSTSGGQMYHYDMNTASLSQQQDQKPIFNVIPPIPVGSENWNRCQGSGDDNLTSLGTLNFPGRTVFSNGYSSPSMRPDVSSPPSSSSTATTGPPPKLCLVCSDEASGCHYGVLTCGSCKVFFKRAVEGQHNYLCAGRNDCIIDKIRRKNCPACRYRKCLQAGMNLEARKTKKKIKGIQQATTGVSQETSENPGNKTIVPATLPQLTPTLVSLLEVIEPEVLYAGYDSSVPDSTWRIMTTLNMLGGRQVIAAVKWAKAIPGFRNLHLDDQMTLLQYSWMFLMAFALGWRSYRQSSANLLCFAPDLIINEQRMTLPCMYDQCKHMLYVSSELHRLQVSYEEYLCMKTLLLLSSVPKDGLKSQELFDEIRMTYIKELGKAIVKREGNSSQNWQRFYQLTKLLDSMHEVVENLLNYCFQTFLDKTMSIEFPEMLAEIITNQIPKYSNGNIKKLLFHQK

C=C(C)[C@H]1CC=C(C)C(=O)C1
inactive: activation [1] 12.8% and -1.39% | outcome [2] | outcome [3]

COS(C)(=O)=O
inactive: outcome [4] | outcome [5]

CC1=CC(=O)CC(C)(C)C1(O)/C=C/C(C)=C\C(=O)O (stereo not drawn)
inactive: outcome [6] | outcome [7] | outcome [8] | outcome [9] | outcome [10] | outcome [11] | outcome [12] | outcome [13] | activation [14] 1.52%

CN1CCCC[C@@H]1CCN1c2ccccc2Sc2ccc(S(C)=O)cc21 (stereo partly drawn)
inactive: Potency [15] | outcome [16] | Potency (CP268) | Potency (DIV14) | Potency (DIV17) | Potency (W2)

Cc1occc(=O)c1O
inactive: outcome [6] | outcome [7] | outcome [8] | outcome [9] | outcome [10] | outcome [11] | outcome [12]

CN1[C@@H]2CC[C@H]1CC(OC(=O)[C@@H](O)c1ccccc1)C2 (stereo partly drawn)
inactive: outcome [16] | Potency (CP268) | Potency (DIV14) | Potency (DIV17) | Potency (W2)

CC[C@@]12CCCN3CCc4c(n(c5ccccc45)C(=O)C1)[C@H]32
inactive: Potency [15]
